Holding throughout (format): functional
Assay [1] addresses Solute carrier family 2, facilitated glucose transporter member 1 (Homo sapiens) (UniProt P11166). The assay is described as follows: ST_JUDE_LEISH: Cytotoxicity at 2uM final concentration against transgenic Leishmania Mexicana promastigotes LmGLUT1 that are glucose transport deficient and complemented with the human glucose transporter GLUT1. Activity is measured by DNA content using SYBR green in vitro.

Assay [2] has as its target Hexose transporter 1 (Plasmodium falciparum) (UniProt O97467). Kind of assay: ST_JUDE_LEISH: Cytotoxicity at 2uM final concentration against transgenic Leishmania Mexicana promastigotes LmPfHT that are glucose transport deficient and complemented with the Plasmodium falciparum hexose transporter. Activity is measured by DNA content using SYBR green in vitro.
For assay [3], the target named is Glucose transporter (Leishmania mexicana) (UniProt O61059). The assay is described as follows: ST_JUDE_LEISH: Cytotoxicity at 2uM final concentration against transgenic Leishmania Mexicana promastigotes LmGT2 that are glucose transport deficient and complemented with the L. Mexicana glucose transporter 2. Activity is measured by DNA content using SYBR green in vitro.

This note sets out measurements from ChEMBL document CHEMBL3433997, “St. Jude Leishmania screening dataset” (2016).

Chain of Solute carrier family 2, facilitated glucose transporter member 1 (Homo sapiens) (P11166 whole entry): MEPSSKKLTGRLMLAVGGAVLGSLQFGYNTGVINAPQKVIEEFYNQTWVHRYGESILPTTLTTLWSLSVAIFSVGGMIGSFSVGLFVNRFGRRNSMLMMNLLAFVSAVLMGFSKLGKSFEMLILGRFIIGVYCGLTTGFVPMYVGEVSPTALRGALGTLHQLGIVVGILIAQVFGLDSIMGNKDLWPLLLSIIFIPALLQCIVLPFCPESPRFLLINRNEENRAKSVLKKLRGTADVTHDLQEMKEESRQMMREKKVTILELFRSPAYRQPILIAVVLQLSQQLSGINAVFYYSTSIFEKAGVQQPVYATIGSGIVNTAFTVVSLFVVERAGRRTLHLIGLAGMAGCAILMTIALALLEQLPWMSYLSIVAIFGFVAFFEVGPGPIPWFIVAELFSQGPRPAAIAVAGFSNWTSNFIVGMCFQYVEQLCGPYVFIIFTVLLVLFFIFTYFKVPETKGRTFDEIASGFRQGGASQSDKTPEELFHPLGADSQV

Consider `CN1CCN(c2cc3c(cc2Br)CCN3C(=O)Nc2ccc(-c3cnc4ccccc4c3)cc2)CC1`, for which the results for the inhibition in assay [1], in assay [2] and in assay [3] were 107%, 100% and 109%, respectively.

Turning to `CC1CCCN1Cc1cccc(-c2ccc(C(=O)NCCOc3ccccc3)s2)c1` (stereo not drawn), the inhibition (usually the drop in the measured response relative to a control, in per cent) in assay [1] is 72%; in assay [2] it was 38.9%; in assay [3] it was 25.7%.

With `CCCNCc1ccc(-c2ccc(CN(CCOC)C(=O)CC3CCCC3=O)cc2)nc1` (stereo not drawn), the inhibition was 0.55% in assay [1], 0.07% in assay [2] and -9.43% in assay [3].

For the molecule `Cc1noc(C)c1-c1cccc(CNCc2cccc(-c3ccc(-c4nc5cc(C(F)(F)F)ccc5[nH]4)s3)c2)c1`, the inhibition in assay [1] was found to be 0.65%; in assay [2], 7.93%; in assay [3], 5.87%.

For `NC1CCCN(Cc2cccc(-c3ccc(-c4nc5cc(F)ccc5[nH]4)cc3)c2)C1` (stereo not drawn), the inhibition in assay [1] stood at 3.55%; in assay [2] it was 3.14%; in assay [3], 3.43%.

For the molecule `CSc1ccc(CN2CCC(NC(=O)c3ccc(-c4cccc(C(F)(F)F)c4)s3)CC2)cc1`, the inhibition was determined as 3.18% in assay [1], 0.48% in assay [2] and 3.3% in assay [3].

With `Clc1ccc(Sc2cncnc2N2CCOCC2)cc1`, the inhibition in assay [1] was 3.31%; in assay [2], 1.01%; in assay [3], -0.01%.

Turning to `COc1ccc2nc3cc(Cl)ccc3c(NCCCCN3CCNCC3)c2c1`, the inhibition in assay [1] stood at 6.28%; in assay [2], 6.49%; in assay [3], 3.51%.

In the case of `CN(C)Cc1cccc(-c2cc3c(-c4cnn(C)c4)c(Cl)cnc3[nH]2)c1`, the inhibition in assay [1] was 95.7%; in assay [2], 95%; in assay [3] it was 94.2%.

On to `CCCC(CNCc1ccccc1)CNc1cc(=O)c2ccccc2[nH]1` (stereo not drawn), for which the inhibition was -0.08% in assay [1], -3.44% in assay [2] and -0.73% in assay [3].

On to `CC(C)(C)c1ccc(CN2CCC(CNC(=O)c3cc(-c4cccc(F)c4)cs3)C2)cc1` (stereo not drawn), for which the inhibition in assay [1] was found to be 4.3%; in assay [2], 4.53%; in assay [3], 4.16%.

On to `CCOC(=O)N/N=C/[C@H](CCc1ccccc1)NC(=O)[C@H](CC(C)C)NC(=O)c1cc2cccc(OC)c2o1`, for which the inhibition in assay [1] came to 4.25%; in assay [2], 5.56%; in assay [3], 5.67%.

`Cc1ccc(NC(=O)c2ccc(NCCCN3CC(C)CC(C)C3)c([N+](=O)[O-])c2)cc1F` (stereo not drawn): the inhibition was determined as 8.68% in assay [1], 5.06% in assay [2] and 5.89% in assay [3].

`CCCCCN1CCCN(Cc2cccc(NC(=O)c3ccc(-c4ccccc4)cc3)c2)CC1`: the inhibition is -0.68% in assay [1], -0.99% in assay [2] and 2.3% in assay [3].

As to `Cn1ccnc1CNC(=O)c1ccc(-c2ccc(-c3nc4cc(C(F)(F)F)ccc4[nH]3)s2)cc1`, the figures for the inhibition in assay [1], in assay [2] and in assay [3] were 4.17%, 3.3% and 2.03%, respectively.

Turning to `c1ccc2[nH]c(-c3ccc(-c4ccc(CNC5CC5)cc4)s3)nc2c1`, the inhibition was 0.93% in assay [1], 0.48% in assay [2] and -2.14% in assay [3].

Consider `CN(C)C(CNC(=O)c1cc(-c2ccncc2)c(-c2ccc(NC(=O)Nc3cccc(F)c3)cc2)o1)c1ccccc1` (stereo not drawn), for which the inhibition was 0.98% in assay [1], 0.71% in assay [2] and 0.6% in assay [3].

In the case of `O=S(=O)(c1csc2ccccc12)N(CCC(O)(C(F)(F)F)C(F)(F)F)Cc1cccc(O)c1`, the inhibition is -1.82% in assay [1], -2.19% in assay [2] and -4.98% in assay [3].

For the molecule `Cc1ccc(-c2cc(C(=O)Nc3ccc(S(=O)(=O)N4CCCCC4)cc3)[nH]n2)c(O)c1`, the inhibition in assay [1] was 0.86%; in assay [2], 1.9%; in assay [3] it was -0.53%.

In the case of `O=C(Cn1c(CCc2cccc(F)c2F)cc(=O)c2ccccc21)N(CCN1CCCC1)Cc1ccc(-c2ccc(C(F)(F)F)cc2)cc1`, the inhibition stood at 1.56% in assay [1], 2.33% in assay [2] and 2.03% in assay [3].

Regarding `COc1cccc2c(NN=Cc3ccccc3F)ccnc12`, the figures for the inhibition in assay [1], in assay [2] and in assay [3] were 7.43%, 7.62% and 2.85%, respectively.

On to `O=C(C1CC1c1ccccc1)N(Cc1ccc(-c2ccc(CNCCc3ccccc3)cc2)cc1)C1CCNCC1` (stereo not drawn), for which the inhibition amounted to 10.3% in assay [1], 8.35% in assay [2] and 9.97% in assay [3].

For `Cc1ccc(NC(=O)NC2CCN(c3ccnc4ccccc34)CC2)cc1`, the inhibition in assay [1] was 1.13%; in assay [2] it was 1.21%; in assay [3], 2.3%.

For the molecule `CCCCN(CCCC)CC(O)c1cc(-c2ccc(Cl)cc2)nc2c(Cl)cc(Cl)cc12` (stereo not drawn), the inhibition in assay [1] came out at 6.76%; in assay [2], 7.36%; in assay [3], 4.19%.

With `CC(C)(C)CC(=O)Nc1ccc(Nc2cc(-c3ccncc3)cc3ncc(C(N)=O)cc23)cc1`, the inhibition in assay [1] is -0.38%; in assay [2] it was 1.53%; in assay [3] it was 1.26%.

Regarding `Cc1nc2nc(N)nc(N)c2c(C)c1Cc1ccccc1`, the inhibition is 3.29% in assay [1], 2.88% in assay [2] and 1.2% in assay [3].

Take `CN1CCN(Cc2cc3cc(NC(=O)/C=C/c4cccc(Cl)c4)ccc3s2)CC1`: the inhibition in assay [1] was 0.65%; in assay [2] it was 0.04%; in assay [3], -0.14%.

With `CCOc1c(CNCCCNc2nc3ccccc3[nH]2)cc(I)cc1OC`, the inhibition was 1.59% in assay [1], 1.56% in assay [2] and 2.86% in assay [3].

With `COC(=O)c1cccc(CNCc2cccc(-c3ccc(-c4nc5cccc(C)c5[nH]4)s3)c2)c1`, the inhibition is 1.43% in assay [1], 0.6% in assay [2] and 0.69% in assay [3].

Consider `CCCN(CCC)C(=O)c1cc(-c2cccc(C)c2)nc2ccccc12`, for which the inhibition is 2.62% in assay [1], 0.69% in assay [2] and -1.61% in assay [3].

For `NC1CCN(c2nc(NCCCc3ccc(O)cc3)nc(NCc3cccc4ccccc34)n2)CC1`, the inhibition in assay [1] was 0.21%; in assay [2], -3.11%; in assay [3] it was 2.63%.

In the case of `Cc1cccc(C(=O)Nc2ccc(N3CCCN(Cc4cccc(O)c4)CC3)cc2)c1`, the inhibition worked out at 5.01% in assay [1], 3.72% in assay [2] and 2.78% in assay [3].

With `O=C(Nc1ccc(Cl)cc1Cl)N[C@H]1CCN(CCCCCNC(=O)C2CC2c2ccc(Cl)c(Cl)c2)C1` (stereo partly drawn), the values for the inhibition in assay [1], in assay [2] and in assay [3] were 3.75%, 4.63% and 4.05%, respectively.

On to `Fc1ccc2[nH]c(-c3cccc(-c4cccc(CN5CCN(c6cnccn6)CC5)c4)c3)nc2c1`, for which the inhibition in assay [1] is 7.08%; in assay [2], 5.74%; in assay [3] it was 4.27%.

Consider `CC(C)C[C@H](Nc1ccnc(NCC2CCCCC2)n1)C(=O)Nc1ccccc1`, for which the inhibition in assay [1] was determined as 3.81%; in assay [2], 3.97%; in assay [3] it was 3.2%.

Turning to `COc1c(I)cc(Cc2cnc(N)nc2N)cc1I`, the inhibition in assay [1] is 6.68%; in assay [2], 4.23%; in assay [3] it was 2.6%.
